NCOA2 inhibitor: inhibition of GAL4-SRC2 driven luciferase reporter, primary screen, SRC2 inhibitor project, cell-based, luminescence | Nuclear receptor coactivator 2 (Homo sapiens), Q15596 | HEK293 GAL4-SRC2 luciferase reporter | inhibition, % at 9 µM | actives 0.17% (n = 370,000);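 active means inhibition above the mean inhibition of all tested compounds plus 3 SD, set per campaign, cut at about 52% in these data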;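 further: 0% = DMSO treated cells and 100% = cells given Gossypol at 36 µM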
NR2F2 inh: NR2F2 transcriptional activity inhibitors, primary screen, cell-based, luciferase reporter, HEK293T, luminescence; AID 686940, 2013; inhibition, % at 8.6 µM; actives 0.7% (n = 370,000); HEK293T NGFI-A luciferase reporter;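 active means inhibition above a per-plate cutoff, mean inhibition of test wells between control levels plus 3 SD, cut at about 38% in these data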;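 further: cells cotransfected with COUP-TFII expression vector driving the NGFI-A reporter; 0% = median of COUP-TF2 test wells and 100% = reporter-only cells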
GalR3 antagonist: GalR3 antagonists in HEK293 cells, primary screen, cell-based, fluorescence readout; Galanin receptor type 3 (Homo sapiens), O60755; HEK293 GalR3-CNG cAMP membrane potential fluorescence; galR3 body fused to GalR1 C-terminus; inhibition, % at 3 µM; actives 0.44% (n = 360,000); AID 651719, 2012;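 active means inhibition above the screen-wide average plus 3 SD, cut at about 13% in these data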;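 further: forskolin and galanin both at EC90 stimulate the cells; cAMP rise reported by CNG channel membrane potential dye signal; 0% = forskolin plus galanin with DMSO and 100% = forskolin alone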
SRC1 inh: SRC1 coactivator transcriptional activity inhibitors, primary screen, cell-based, luminescence; actives 0.12% (n = 360,000); AID 588354, 2011; inhibition, % at 3.6 µM; HEK293 GAL4-SRC1 luciferase reporter; Nuclear receptor coactivator 1 (Homo sapiens), Q15788;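 active means inhibition above the campaign mean plus 3 SD, with each screening campaign given its own cutoff, cut at about 60% in these data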;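 further: 0% = DMSO treated cells and 100% = gossypol at 36 µM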
LRH-1 inv ag: LRH-1 (NR5A2) inverse agonists, primary screen, cell-based, luminescence, HEK293T, StAR-luciferase reporter | LRH-1 transfected, 24 h | inhibition, % at 3.6 µM | actives 0.13% (n = 360,000) | AID 602396, 2012;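 active means inhibition above the mean inhibition of all tested compounds plus 3 SD, cut at about 73% in these data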;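 further: 0% = DMSO wells and 100% = reporter-only cells lacking LRH-1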
NCOA3 inh: SRC3 coactivator transcriptional activity inhibitors, primary screen, cell-based, luminescence; actives 0.17% (n = 360,000); AID 588352, 2011; inhibition, % at 3.6 µM; HEK293 GAL4-SRC3 luciferase reporter;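 active means inhibition above a per-campaign cutoff, the mean of all compounds plus 3 SD, cut at about 60% in these data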;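 further: 0% = DMSO-treated cells and 100% = gossypol-treated cells at 36 µM; higher means less SRC3-driven luciferase light from the GAL4 reporter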
Gal4-VP16 ctr: Gal4-VP16 luciferase reporter inhibitors, counter-screen for COUP-TFII antagonist project, cell-based, luminescence, HEK293. shares compounds with NR2F2 inh. actives 25% (n = 2,500). AID 687007, 2013. inhibition, % at 8.5 µM; in the data active means inhibition above about 13%
NR2F2 inh conf: NR2F2 transcriptional activity inhibitors, confirmation, cell-based, luciferase reporter, HEK293, triplicate | actives 45% (n = 2,500) | HEK293 NGFI-A luciferase reporter, luminescence | inhibition, % at 8.5 µM | AID 687008, 2013 | shares compounds with NR2F2 inh;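 active means mean inhibition over three repeats above a set limit taken from the earlier primary screen, cut at about 38% in these data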;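 further: 100% = cells given the luciferase reporter alone without the COUP-TF2 vector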
The depositor's hits bear a star; . = not tested or not shown. Shown are actives, neighbours in structure and some others; about 1.1% of the full set was active somewhere.

SMILES	NCOA2 inhibitor	NR2F2 inh	GalR3 antagonist	SRC1 inh	LRH-1 inv ag	NCOA3 inh	Gal4-VP16 ctr	NR2F2 inh conf
CCOC(=O)N1CCC(NC(=O)C2CCCN(Cc3nc(-c4cccc(Cl)c4)oc3C)C2)CC1 (stereo unspecified)	27.9	48.2*	.	13.1	14.6	16.6	-0.1	28.6
N=c1c2c(n(Cc3ccc(Cl)c(Cl)c3)c3c1CCC3)CCCC2	-45.8	63.7*	3.2	62.9*	95.7*	67.7*	16.5*	46.6*
CCOC(=O)c1[nH]c2c(c1C)C(=O)CC(c1ccc(OC)c(OC)c1)C2 (stereo unspecified)	-29.8	10.7	1.3	9.6	2.5	11.9	.	.
COC(=O)[C@]12C[C@H](CC(=O)NCc3ccc(C)o3)C(=O)N(Cc3ccco3)C1=C[C@H](C(C)(C)C)O[C@@H]2C	8.8	5.2	.	.	.	.	.	.
Cc1cc(NS(=O)(=O)C2CCN(C(=O)Cc3ccc(Cl)c(Cl)c3)CC2)no1	-14.9	-0.1	.	.	.	.	.	.
COc1cc(NC(=O)C2CCCN(S(=O)(=O)c3cccc4cccnc34)C2)cc(OC)c1 (stereo unspecified)	1.4	-3.9	.	.	.	.	.	.
CCOCCOC(=O)c1[nH]c2c(c1C)C(=O)CC(c1ccc(OC)c(OC)c1)C2 (stereo unspecified)	2.3	46.1*	-1.3	-1.6	9.0	5.8	-4.1	7.1
CC(COc1cc(F)cc(F)c1)CN1CCC(C(O)(c2ccccc2)c2ccccc2)CC1 (stereo unspecified)	9.2	-2.8	.	.	.	.	.	.
CN(C)CCC(=O)N1C/C(=C/c2ccccc2)C(=O)/C(=C\c2ccccc2)C1	64.1*	79.1*	2.4	-58.4	80.8*	-6.4	80.5*	87.4*
Cc1ccc(C(C)C)c(OCc2ccc(C(=O)N/N=C/c3ccc(O)c(O)c3)cc2)c1	52.0	44.4*	-5.3	-13.5	-26.6	8.9	19.3*	5.9
COc1ccc(CC(=O)Nc2cccc(SC)c2)cc1OC	10.6	40.8*	-7.8	18.4	31.3	21.4	16.7*	38.5*
COc1cccc(CN(C)C(=O)c2cccc(S(=O)(=O)N3CCN(c4ccc(F)cc4)CC3)c2)c1OC	25.1	58.5*	-4.5	7.5	5.7	17.2	-1.8	38.8*
CCOC(=O)c1sc(N2C(=O)C(O)=C(C(=O)c3ccc(C)o3)C2c2cccc([N+](=O)[O-])c2)nc1C (stereo unspecified)	-32.3	0.4	2.7	-16.4	-9.3	13.9	.	.
Cc1sc(NC(=O)CCCC(=O)O)c(C(N)=O)c1-c1ccccc1	74.9*	59.9*	-3.2	-3.6	-19.3	4.7	46.7*	30.0
COc1ccc(NC(=O)CN(C)C(=O)c2cccc(S(=O)(=O)N3CCN(c4ccc(F)cc4)CC3)c2)cc1	23.9	45.9*	-10.5	-4.1	14.0	16.9	-1.9	17.2
CCN(CC)S(=O)(=O)c1cc(NC(=O)c2ccc(-n3cncn3)c([N+](=O)[O-])c2)ccc1C	27.3	54.0*	-1.1	-18.3	10.2	16.7	3.9	23.2
Cc1ccc2nc(-c3ccc4c(c3)OCCO4)cn2c1	70.3*	77.2*	-4.8	36.8	9.8	39.2	53.9*	71.2*
Cc1cc2nc(C3CCCN(C(=S)Nc4ccccc4C)C3)[nH]c2cc1C (stereo unspecified)	21.2	45.1*	-6.5	13.9	14.7	6.7	-33.9	-7.3
CC(C)C(Sc1nc(-c2ccccc2)cc(-c2ccccc2)c1C#N)C(=O)O (stereo unspecified)	-14.5	37.9*	-4.1	-14.0	5.9	-32.4	1.7	6.5
CC(C)(C)c1ccc(C(O)c2ncc(-c3ccccc3)[nH]2)cc1 (stereo unspecified)	-7.3	4.2	-5.7	-25.7	1.2	-4.9	.	.
Cn1cc(/C=C/c2cc[n+](C)cc2)c2cc(Cl)ccc21	3.9	59.1*	-4.6	28.1	55.6	58.9	3.5	25.6
COC(=O)c1sc(N2C(=O)C(O)=C(C(=O)c3ccc(C)o3)C2c2ccc([N+](=O)[O-])cc2)nc1C (stereo unspecified)	-8.3	3.8	7.8	3.9	2.0	-7.9	.	.
CCOc1ccc(N(CC(=O)Nc2c(C)n(C)n(-c3ccccc3)c2=O)S(=O)(=O)c2ccc3c(c2)N(C(=O)C2CCC2)CC3)cc1	-33.5	-1.9	.	.	.	.	.	.
O=C(COC(=O)c1ccccc1F)NNC(=O)c1ccccc1	3.8	-0.4	-0.1	15.8	-4.3	-8.5	.	.
COc1cccc(NC(=S)N(Cc2cccc(Br)c2)CC2CCC(C(=O)O)CC2)c1 (stereo unspecified)	-1.0	39.1*	-6.6	-9.9	-5.5	1.9	-4.5	6.7
SMILES	NCOA2 inhibitor	NR2F2 inh	GalR3 antagonist	SRC1 inh	LRH-1 inv ag	NCOA3 inh	Gal4-VP16 ctr	NR2F2 inh conf
O=C(Nc1ccc(Br)cc1)c1ccc(F)c(S(=O)(=O)NCc2cccs2)c1	14.4	71.7*	108.8*	10.7	35.2	20.1	-2.0	55.8*
CCOC(=O)C1(Cc2ccc(OC)cc2)CCN(C(=O)c2sc(C)nc2C)CC1	31.4	-4.1	-0.5	4.9	-2.3	6.5	.	.
NC(=O)C1CCN(c2ncc(Br)s2)CC1	.	-7.7	.	.	.	.	.	.
Cc1cc(NC(=O)CS(=O)(=O)c2cn(Cc3cccc(Br)c3)c3ccccc23)no1	4.3	47.5*	-0.5	-0.9	-8.3	5.8	-4.1	0.3
O=C(COC(=O)c1cc(S(=O)(=O)N2CCOCC2)ccc1F)Nc1ccc2c(c1)OCO2	-24.7	-17.9	0.3	-10.3	6.5	-1.1	.	.
O=C(c1ccc(Cl)c(Cl)c1)N1CCC(Oc2cccnc2)CC1	-11.0	2.1	.	.	.	.	.	.
CCOC(=O)[C@@]12CCCC3=C1N(CCC3)C(=O)[C@H]2CC(=O)NCc1cccs1	8.3	15.4	.	.	.	.	.	.
O=C(NCCc1c[nH]c2ccccc12)OCc1cn(Cc2ccc(F)cc2F)nn1	-16.9	0.9	.	.	.	.	.	.
CCOC(=O)C1CCN(C(=O)C(Cc2ccc3c(c2)OCO3)NC(C)=O)CC1 (stereo unspecified)	-6.8	-12.7	.	.	.	.	.	.
COc1cc(C2CC(=O)c3c([nH]c(C(=O)OCCOC(C)C)c3C)C2)cc(OC)c1OC (stereo unspecified)	23.2	75.6*	1.9	21.3	42.1	28.1	0.1	34.6
N#Cc1ccc(OC[C@@H](O)CN2CCC(C(O)(c3ccccc3)c3ccccc3)CC2)cc1F	21.6	-0.9	.	.	.	.	.	.

Screening results from PubChem.
